Source: PubChem BioAssay (NCI)
Compounds without any hit were thinned out: in the full panel of roughly 79,000, 15% have a hit. Values without a mark were called inactive. The source made the active and inactive calls. Cut-off read from the data, not from the text of the source: active = growth inhibition above about 70%; inactive = the rest.

What was measured:
[1] = NCI Yeast Anticancer Drug Screen. Data for the rad50 strain (AID 155);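 note: 0% = growth of vehicle-only cultures of the same strain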; settings: S. cerevisiae rad50 strain growth inhibition, stronger effect = higher value
Method in brief: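 A DNA repair-deficient yeast mutant serves as the test organism; compound-induced growth inhibition is calculated against vehicle-treated cells.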

[2] = NCI Yeast Anticancer Drug Screen. Data for the mec2-1 strain (AID 157); settings: S. cerevisiae mec2-1 strain, stronger effect = higher value
Method in brief: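 Using mec2-1 yeast: add compound, measure growth, express inhibition versus vehicle-treated cultures.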

[3] = NCI Yeast Anticancer Drug Screen. Data for the sgs1 mgt1 strain (AID 161);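 note: 0% = growth of cultures given vehicle only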; settings: S. cerevisiae sgs1 mgt1 strain, stronger effect = higher value
Method in brief: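 Yeast cells carrying a defined DNA-repair defect were exposed to test compounds. Growth inhibition was measured relative to vehicle-treated controls.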

[4] = NCI Yeast Anticancer Drug Screen. Data for the cln2 rad14 strain (AID 165);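 note: 0% = growth equal to vehicle treated cultures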; settings: S. cerevisiae cln2 rad14 strain, stronger effect = higher value
Method in brief: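 Yeast strain cln2 rad14, bearing defects in cell cycle control and DNA repair, serves as the test system; values reflect growth inhibition compared with vehicle.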

[5] = NCI Yeast Anticancer Drug Screen. Data for the bub3 strain (AID 167); settings: S. cerevisiae bub3 mutant strain, stronger effect = higher value
Method in brief: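 Inhibition values come from growth of compound-treated mutant yeast normalised to vehicle-treated controls.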

[6] = NCI Yeast Anticancer Drug Screen. Data for the mlh1 rad18 strain (AID 175); settings: S. cerevisiae mlh1 rad18 strain growth inhibition, stronger effect = higher value
Method in brief: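 Steps: expose repair-defective yeast to compound; measure growth; express inhibition against vehicle-treated controls.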

[7] = at 5.0 µM (retest, dose inferred, filed as 0.5)
[8] = at 50.0 µM (retest, dose inferred, filed as 5.0)

| Structure (SMILES) | growth inhibition [1, 7] | growth inhibition [1, 8] | growth inhibition ([1]; at 50.0 µM) | growth inhibition [2, 7] | growth inhibition [2, 8] | growth inhibition ([2]; at 50.0 µM) | growth inhibition [3, 7] | growth inhibition [3, 8] | growth inhibition ([3]; at 50.0 µM) | growth inhibition [4, 7] | growth inhibition [4, 8] | growth inhibition ([4]; at 50.0 µM) | growth inhibition [5, 7] | growth inhibition [5, 8] | growth inhibition ([5]; at 50.0 µM) | growth inhibition [6, 7] | growth inhibition [6, 8] | growth inhibition ([6]; at 50.0 µM) |
| --- | --- | --- | --- | --- | --- | --- | --- | --- | --- | --- | --- | --- | --- | --- | --- | --- | --- | --- |
| CCCc1cc(=O)oc2c3c(c4c(c12)OC(C)(C)CC4)O[C@H](C)[C@@H](C)[C@H]3O | 8% | 94% (active) | 83.5% (active) | 17% | 97% (active) | 90.5% (active) | 14% | 96% (active) | 89.2% (active) | 18% | 95% (active) | 88.7% (active) | 23% | 96% (active) | 86.8% (active) | 10% | 95% (active) | 86.5% (active) |
| S=C(N/N=C(/c1ccccc1)c1ccccn1)Nc1cccc(Cl)c1 | 48% | 88% (active) | 2.05% | 32% | 91% (active) | 3.3% | 24% | 88% (active) | 41.6% | 25% | 88% (active) | 17.6% | 40% | 85% (active) | 20.1% | 36% | 89% (active) | 26.1% |
| C=CCOc1ccc2c(c1)CC=C1[C@@H]2CC[C@]2(C)C(=N\O)/C(=N/O)C[C@@H]12 | 10% | 95% (active) | 98.8% (active) | -7% | 99% (active) | 99.1% (active) | -9% | 99% (active) | 99% (active) | -2% | 99% (active) | 98.1% (active) | 1% | 99% (active) | 98.8% (active) | 45% | 99% (active) | 99% (active) |
| C(C#Cc1ccccc1)#CCc1ccccc1 | 2% | 17% | 19% | 7% | 16% | 28.9% | 1% | 39% | 54.6% | 1% | 7% | 6.5% | 1% | 13% | 47.2% | -1% | 21% | 74.1% (active) |
| CC1CCN(CCC(=O)c2cccc(O)c2)CC1 | 4% | 57% | 48.5% | -5% | 44% | 36.3% | 2% | 48% | 29.8% | -2% | 26% | 21.1% | -16% | 39% | 15.5% | 10% | 77% (active) | 65.8% |
| O=[N+]([O-])c1ccc2c(N=Nc3ccc4ccccc4c3O)c(O)cc(S(=O)(=O)O)c2c1 | 32% | 34% | 85.6% (active) | 13% | 17% | 55.8% | 17% | 29% | 74.7% (active) | -32% | -68% | 30.6% | -7% | 22% | 82.7% (active) | 9% | 36% | 86.5% (active) |
| S=C(N/N=C/c1ccccn1)N1CCCCCC1 | 99% (active) | 100% (active) | 88.8% (active) | 98% (active) | 100% (active) | 92.8% (active) | 98% (active) | 99% (active) | 91.6% (active) | 97% (active) | 100% (active) | 92.8% (active) | 99% (active) | 100% (active) | 92.2% (active) | 99% (active) | 99% (active) | 88.8% (active) |
| CCOC(=O)c1ccc([N+](=O)[O-])o1 | 5% | 24% | 94.4% (active) | 4% | 11% | 53.1% | 3% | 14% | 66.1% | -1% | 11% | 28.3% | 7% | 49% | 91% (active) | 2% | 30% | 83.7% (active) |
| O=C(N=c1sc2ccccc2s1)N=c1sc2ccccc2s1 | 1% | 10% | 45.9% | 35% | -14% | -2.6% | 14% | -20% | 47.6% | -32% | 6% | 84% (active) | -11% | 7% | 29.6% | -20% | 10% | 50% |
| Cc1ccc(C)c(N2C(=O)C(=O)C(c3nc4ccccc4o3)C(=O)C2=O)c1 | 38% | 98% (active) | 99% (active) | 18% | 99% (active) | 99.3% (active) | 30% | 98% (active) | 96.3% (active) | 30% | 99% (active) | 99% (active) | 13% | 98% (active) | 99.3% (active) | 15% | 98% (active) | 98.8% (active) |
| COc1ccc(CC[N+]2(C)COc3cc4oc(=O)cc(C)c4cc3C2)cc1OC (configuration not stated) | 5% | 9% | -42.5% | 0% | -14% | -33.5% | 0% | -6% | -27.9% | -21% | 9% | 34.6% | -8% | 0% | -20.9% | 9% | 7% | -32.5% |
| COc1ccc2c(c1)CCC1=C2C=C[P+]1(C)C | -4% | 98% (active) | 99.5% (active) | -5% | 96% (active) | 99.7% (active) | -1% | 100% (active) | 99.7% (active) | 4% | 71% (active) | 94.6% (active) | -2% | 97% (active) | 99.7% (active) | -2% | 99% (active) | 99.5% (active) |
| Nc1nc(N)c2nc(CNc3ccc(C(=O)NC(CCC(=O)O)C(=O)O)cc3)cnc2n1 (configuration not stated) | -4% | 30% | 64.8% | -3% | 91% (active) | 97.8% (active) | -2% | -19% | 34.5% | 5% | -47% | -48.9% | 0% | -47% | 74.8% (active) | -1% | -19% | 83.5% (active) |
| CNC(=O)OC(C)CN1c2ccccc2Sc2ccc(Cl)cc21 (configuration not stated) | 12% | 97% (active) | 89.1% (active) | -11% | 99% (active) | 84.5% (active) | 2% | 45% | 90.9% (active) | 19% | 98% (active) | 86.5% (active) | 26% | 98% (active) | 88.3% (active) | 19% | 98% (active) | 88.2% (active) |
| COc1cc2c(c(OC)c1OC)-c1ccc(SC)c(=O)cc1[C@@H](NC1OC(COC(C)=O)C(OC(C)=O)C(OC(C)=O)C1OC(C)=O)CC2 (some centres not stated) | 0% | -3% | -1.6% | -1% | -3% | 2.55% | 1% | 5% | 9.45% | 3% | -14% | 74.2% (active) | 0% | -7% | 0.9% | 0% | -3% | 7.15% |
| COc1cc(/C=C(\C#N)c2ccc([N+](=O)[O-])cc2)ccc1O | -13% | 1% | 75.4% (active) | -23% | -3% | 51.2% | -16% | -4% | 74% (active) | -5% | 33% | 66.5% | -20% | 50% | 81.7% (active) | -35% | 57% | 64.2% |
| CCCCSc1n[nH]c(=O)nc1SC | -142% | 88% (active) | 47.1% | -63% | 79% (active) | 48.6% | -57% | 83% (active) | 46.5% | -56% | 90% (active) | 73.8% (active) | -64% | 87% (active) | 52.4% | -114% | 94% (active) | 50.9% |
| CC(C)CC(CC(C)C)OP(=O)(O)OC(CC(C)C)CC(C)C | 7% | 76% (active) | 80.1% (active) | 11% | 72% (active) | 82.5% (active) | 9% | 71% (active) | 77.2% (active) | 13% | 78% (active) | 85% (active) | 9% | 78% (active) | 70.5% (active) | 9% | 82% (active) | 79.3% (active) |
| COc1cc(/C=C2/SC(=S)NC2=O)cc(OC)c1O | -18% | 29% | 46.4% | 3% | 49% | 30.9% | 1% | 42% | 71.4% (active) | -25% | 20% | -1.6% | -24% | 22% | 42.6% | -1% | 19% | 41.2% |
